PubChem BioAssay AID1347075 (National Center for Advancing Translational Sciences (NCATS), 2019)
Screen size: about 400,000 compounds; about 5,500 (1.4%) were called active. Another 9% or so got no clear call; they are omitted. The list comes from a sample in which actives are over-represented; it also holds similar structures and randomly drawn compounds. Values without a mark were called inactive. Calls come from the whole dose curve; as a rule, active = well fitted cell-killing curve with a large enough effect; inconclusive = small, poorly fitted or top-dose-only effect, or effect the other way; inactive = flat fitted curve, though single readings scatter.

Experiment: qHTS assay for MDR1-selective chemotherapeutics: Primary screen using the parental adenocarcinoma cell KB-3-1; note: nearly all actives have a fitted effect of over 60% in size
Details: KB-3-1 viability, CellTiter-Glo ATP luminescence, 72 h; series mostly up to 46.1 µM; activity change, negative = cytotoxic: at the top concentration
Method in brief: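 Viability of parental KB-3-1 cells, measured by CellTiter-Glo luminescence, followed a 72 h incubation at 37 °C with pinned compounds in phenol-red-free DMEM containing 10% FBS.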
% is set by controls: 0 for no effect and ±100 for the full control effect; potency is the fitted concentration of half-maximal effect.

Compound | activity change, negative = cytotoxic | Potency
CCOC(=O)CCP(=O)(O)C(O)(c1ccccc1)c1ccccc1 | 2.06% | 
Cc1cccc(-c2ncc(CN3CCC(CO)(CCCc4ccccc4)CC3)cn2)c1 | -25.5% | 
COc1ccc(NC(=O)CCN2CCN(CCO)CC2)cc1 | 10.1% | 
Cc1ccc(C)c(N2CCN(C(=O)CN3C(=O)COc4ccc(S(=O)(=O)N5CCCCCC5)cc43)CC2)c1 | -28% | 
Cc1ccc(Nc2c(-c3ccc(C)s3)nc3ccccn23)cc1 | -11.2% | 
CC(=O)Nc1ccc(NC(=O)c2cc3sccc3n2Cc2ccc(F)cc2)cc1 | 3.11% | 
COc1ccccc1CN1CCC(CNC(=O)c2cnn(-c3cccc(Cl)c3)c2C2CCN(C(=O)OC(C)(C)C)CC2)CC1 | -20.3% | 
O=C(Nc1ccc(OC(F)(F)F)cc1)c1cc2c(=O)n3ccccc3nc2s1 | 7% | 
CC1(C(=O)Nc2cccnc2)Cc2c(-c3ccccc3)ccnc2O1 (stereo not drawn) | -2.18% | 
O=C1CCCN1C(=O)COc1ccc([N+](=O)[O-])cc1 | -1.51% | 
Cc1csc(NC(=S)Nc2cccc(Cl)c2)n1 |  | 20.6 µM (active)
O=C(CCS(=O)(=O)c1cc(Br)cc2c1N(C(=O)C1CC1)CC2)Nc1ccc(Br)cc1F | 6.15% | 
COc1ccc(NC(=O)COC(=O)C2COc3ccccc3O2)cc1 (stereo not drawn) | 2.9% | 
CCOC(=O)c1c(-c2ccc(OC)cc2)oc2ccc(OCc3ccc(C(=O)OC)cc3)cc12 | -3.43% | 
CC(=O)N1CCc2cc(S(=O)(=O)NC(Cc3ccccc3)C(=O)NCc3ccc(C)cc3)ccc21 (stereo not drawn) | 0.414% | 
C[N+](C)(C)CCNC(=O)c1c[nH]c2ccccc12 | 29.9% | 
C/C=C/c1ccc(OCC(=O)OCC(=O)Nc2c(C)nn(-c3ccccc3)c2C)c(OC)c1 | 3.03% | 
CCN(CC)S(=O)(=O)c1ccc(N2CCCC2)c(NC(=O)c2ccc([N+](=O)[O-])o2)c1 |  | 6.51 µM (active)
COc1ccc(NC(=O)CSc2nccn2Cc2ccc3c(c2)OCO3)cc1 | 15.4% | 
COc1cc(OC)c(N(C)C(=O)c2cc3c(=O)oc4ccccc4c3s2)cc1Cl | -2.75% | 
COc1ccc(C2c3c(oc4ccccc4c3=O)C(=O)N2Cc2ccc3c(c2)OCO3)cc1 (stereo not drawn) | -6.25% | 
COc1cc(CNCCSc2nnnn2C)ccc1OCc1ccc(Cl)cc1Cl | -17.7% | 
CCc1ccc(NC(=O)c2cnc3c(-c4ccccc4)c(C)nn3c2C)cc1 | -2.78% | 
Cc1ccc(-c2cnc(C3CC3)o2)cc1S(=O)(=O)Nc1cccc(C)c1C | -2.72% | 

Compound | activity change, negative = cytotoxic | Potency
COc1ccc2c(c1)c(=Cc1ccc(N(C)C)cc1)c1cc(-c3ccccc3)[n+](C)n12 |  | 3.66 µM (active)
Cc1ccc(-c2nc(CS(=O)(=O)CC(=O)NCc3ccccc3Cl)c(C)o2)cc1 | 16.7% | 
CC(C)CC(COCc1ccc(Cl)cc1)N1CCN(C(=O)c2ccc(C(F)(F)F)cc2)CCC1=O (stereo not drawn) |  | 18.4 µM (active)
COc1ccccc1CNC(=O)c1ccc(NC(=O)N2CC(C)Sc3ccccc32)cc1 (stereo not drawn) | 2.43% | 
Cc1cc2ccccc2n1CCNC(=O)c1ccc(F)cc1 | -0.098% | 
CC(Nc1nc(N2CCCC2)nc2ccccc12)c1ccccc1 (stereo not drawn) |  | 16.4 µM (active)
O=C(c1ccc(Br)cc1)N(Cc1cccs1)c1ccc(F)cc1 | 1.61% | 
COCCNC(=O)c1ccc2c(c1)N=C(C)c1cc(C)ccc1S2 |  | 0.651 µM (active)
CCc1ccccc1OCC(=O)Nc1ccc(C)c(S(=O)(=O)N2CCCCCC2)c1 |  | 18.4 µM (active)
Cc1ccc(Cn2cc(CN3CC(N4CCN(C)CC4)CS3(=O)=O)nn2)cc1 (stereo not drawn) | 10.6% | 
CNC(=O)C[C@H]1C(=O)N(c2ccc(OC)cc2)C[C@@H]1Cc1ccccc1 | -1.07% | 
Clc1ccc(CSc2nncn3c2cc2occc23)cc1 | 1.43% | 
CCN(CC)S(=O)(=O)c1ccc(NC(=O)c2cnc(C)cn2)cc1 | 17.5% | 
CCOc1ccccc1N1CCN(C(=O)c2ccc3[nH]c(C)c(C)c3c2)CC1 |  | 8.2 µM (active)
CC(=O)Nc1cccc(-c2cc(NC(C)=O)c3ncc(-c4ccccc4)n3c2)c1 | -3.06% | 
O=[N+]([O-])c1ccc(/C=C/c2ccc3cccnc3c2)cc1 | -25.6% | 
Cc1ccc(C)c(S(=O)(=O)n2nc(C)c(S(=O)(=O)N3CCC(C)CC3)c2C)c1 | -3.25% | 
O=C(Nc1ncc([N+](=O)[O-])s1)C1COc2ccccc2O1 (stereo not drawn) |  | 16.4 µM (active)
CC1CCCCN1CC(=O)N1CCCc2c1c(=O)oc1ccc(OCc3ccccc3)cc21 (stereo not drawn) | -3.44% | 
Nc1ccc(C(=O)N2CCN(S(=O)(=O)c3ccc(Cl)cc3)CC2)cc1[N+](=O)[O-] | -16.3% | 
Cc1ccc(C)c(N2CCN(C(=O)Cn3ncc4c(=O)oc5ccc(C)cc5c43)CC2)c1 | 6.18% | 
CCOC(=O)/C(=C\c1ccc([N+](=O)[O-])cc1)C(=O)c1cc(C(C)=O)c(Nc2ccccc2)s1 |  | 3.26 µM (active)
COc1cc(C(=O)N(Cc2ccc(C(C)C)cc2)C2CCS(=O)(=O)C2)cc(OC)c1OC (stereo not drawn) | -5.08% | 
Cc1ccc(CNS(=O)(=O)c2ccc(C(=O)N(C)C)s2)cc1 | -1.95% | 
